{"source": "PubChem BioAssay (Tox21)", "note": "Unmarked numbers belong to inactive results. The call rests on the fitted dose curve; in most records, active means well fitted cell-killing curve with a large enough effect in the repeat runs; inconclusive means weak or mixed curves, or effect the other way; inactive means flat fitted curve, though single readings scatter. On the % scale 0 is the no-effect control and ±100 the full control effect."}
{"assay": "qHTS assay to identify small molecule HDAC inhibitors - cell viability counter screen (AID 1259365); further: nearly all actives have a fitted effect of over 50% in size", "settings": "HCT-116 viability, CellTiter-Glo ATP luminescence, 2 h; series mostly up to 92.4 µM; activity change, negative = cytotoxicity: at the top concentration", "from_the_text": "U.S. Tox21 Program National Center for Advancing Translational Sciences [NCATS] NIH Chemical Genomics Center [NCGC] U.S. Environmental Protection Agency [EPA] National Institutes of Environmental Health Sciences [NIEHS] National Toxicology Program [NTP] U.S. Food and Drug Administration [FDA] Tox21 Assay Overview: Histone deacetylases (HDACs) are a group of epigenetic enzymes that regulate gene expression by histone deacetylation. HDACs are capable of introducing epigenetic modifications and such aberrations contribute to the onset and progression of several human diseases, thus making HDACs a popular therapeutic target. For identifying endogenous class I/II HDAC inhibitors a homogenous, luminogenic HDAC I/II cell based assay was used to measure the relative activity of class I and II HDACs from cells. Wild type HCT-116 cells were used to screen Tox21 compound libraries for identifying class I/II HDAC inhibitors.\nTox21 Assay Protocol Summary: HCT-116 cells were dispensed at 1,500 per well in 5uL of culture medium into white solid bottom 1536-well plates (Greiner Bio-One, Monroe, NC) using a Multidrop Combi (Thermo Scientific, Waltham, MA) dispenser. The assay plates were incubated at 37 C and 5% CO2 for an overnight, and then 23nL of compounds dissolved in DMSO and positive control were transferred using a Pintool station (Wako, San Diego, CA). The assay plates were incubated at 37C and 5% CO2 for 2hr. After compound treatment, 4uL of CellTiter-Glo reagent (Promega Corporation, Madison, WI) was added to each well of the assay plates using Flying Reagent Dispenser (FRD, Aurora Discovery, San Diego, CA) and incubated the assay plates at room temperature for 30min. The luminescence signal was quantified using a ViewLux plate reader (Perkin Elmer, Shelton, CT)."}
{"smiles": "CCN(CCCCOC(=O)c1ccc(OC)c(OC)c1)C(C)Cc1ccc(OC)cc1", "note": "(stereo not given)", "activity change, negative = cytotoxicity": "-3.21% [at 42.5 µM]"}
{"smiles": "CC(C)(C)c1ccc(CCC=O)cc1", "activity change, negative = cytotoxicity": "5.67%"}
{"smiles": "CCC(C(=O)O)c1ccc(N2Cc3ccccc3C2=O)cc1", "note": "(stereo not given)", "activity change, negative = cytotoxicity": "-8.22% [at 42.5 µM]"}
{"smiles": "CCCCCCCCS", "activity change, negative = cytotoxicity": "1.86%"}
{"smiles": "O=C(O)c1cc(C(=O)O)c(C(=O)O)cc1C(=O)O", "activity change, negative = cytotoxicity": "2.76%"}
{"smiles": "CC(C)(C)c1cc(C=O)cc(C(C)(C)C)c1O", "activity change, negative = cytotoxicity": "-0.689% [at 42.5 µM]"}
{"smiles": "COC(=O)c1cc(Cl)ccc1[N+](=O)[O-]", "activity change, negative = cytotoxicity": "-0.0124%"}
{"smiles": "CCCOC(C)=O", "activity change, negative = cytotoxicity": "2.58%"}
{"smiles": "CCCCCCCCCCCC(=O)OCC", "activity change, negative = cytotoxicity": "1.75%"}
{"smiles": "Nc1ccc(-c2ccc(F)cc2)cc1", "activity change, negative = cytotoxicity": "3.88%"}
{"smiles": "C=CC(=O)OCCCCCCCCCC", "activity change, negative = cytotoxicity": "-3.3%"}
{"smiles": "Cc1nc2sccn2c(=O)c1CCN1CCC(=C(c2ccc(F)cc2)c2ccc(F)cc2)CC1", "activity change, negative = cytotoxicity": "-11.1% [at 42.5 µM]"}
{"smiles": "O=C(O)c1ccccc1[N+](=O)[O-]", "activity change, negative = cytotoxicity": "-0.993%"}
{"smiles": "C=C[Si]1(C)O[Si](C)(C=C)O[Si](C)(C=C)O[Si](C)(C=C)O1", "note": "(stereo not given)", "activity change, negative = cytotoxicity": "2.18%"}
{"smiles": "O=S(=O)(O)c1cc(Cl)c(Cl)cc1Cl", "activity change, negative = cytotoxicity": "3.72%"}
{"smiles": "Nc1ccc(C(=O)Oc2ccccc2)c(O)c1", "activity change, negative = cytotoxicity": "3.91% [at 42.5 µM]"}
{"smiles": "CCOc1ccc2c(c1)C(C)CC(C)(C)N2", "note": "(stereo not given)", "activity change, negative = cytotoxicity": "-6.85%"}
{"smiles": "O=[N+]([O-])c1ccccc1CCO", "activity change, negative = cytotoxicity": "2.57%"}
{"smiles": "CC(COc1ccccc1)NC(C)C(O)c1ccc(O)cc1", "note": "(stereo not given)", "activity change, negative = cytotoxicity": "-1.82% [at 42.5 µM]"}
{"smiles": "C[C@H](N)C(=O)N[C@@H](C)C(=O)NC1[C@H]2CN(c3nc4c(cc3F)c(=O)c(C(=O)O)cn4-c3ccc(F)cc3F)C[C@@H]12", "note": "(stereo not given in full)", "activity change, negative = cytotoxicity": "5.2% [at 42.5 µM]"}
{"smiles": "SCCOCCOCCS", "activity change, negative = cytotoxicity": "-7.96%"}
{"smiles": "N#Cc1ccc(CC(=O)c2cccc(C(F)(F)F)c2)cc1", "activity change, negative = cytotoxicity": "-7.98%"}
{"smiles": "COC(=O)Cc1cccc2ccccc12", "activity change, negative = cytotoxicity": "-3.28%"}
{"smiles": "COc1ccc(CN(CCN(C)C)c2ncccn2)cc1", "activity change, negative = cytotoxicity": "-3.79% [at 42.5 µM]"}
{"smiles": "CCC(=O)O[C@]1(C(=O)COC)[C@@H](C)C[C@H]2[C@@H]3CCC4=CC(=O)C=C[C@]4(C)C3(F)[C@@H](O)C[C@@]21C", "note": "(stereo not given in full)", "activity change, negative = cytotoxicity": "1.82% [at 42.5 µM]"}
{"smiles": "CCOC(OCC)OCC", "activity change, negative = cytotoxicity": "-0.993%"}
{"smiles": "CCOc1ccc(NC(C)=O)cc1N", "activity change, negative = cytotoxicity": "0.224%"}
{"smiles": "CC(=O)Nc1ccccc1O", "activity change, negative = cytotoxicity": "0.0968%"}
{"smiles": "Cc1c(N=C=O)cccc1N=C=O", "activity change, negative = cytotoxicity": "5.78%"}
{"smiles": "Cc1c(Cl)cccc1[N+](=O)[O-]", "activity change, negative = cytotoxicity": "0.0058%"}
{"smiles": "O=C(OCCN1CCOCC1)c1cccnc1Nc1cccc(C(F)(F)F)c1", "activity change, negative = cytotoxicity": "-9.72% [at 42.5 µM]"}
{"smiles": "CCCCCC1CCC(=O)O1", "note": "(stereo not given)", "activity change, negative = cytotoxicity": "-5.56%"}
{"smiles": "C=CC(O)CCCCC", "note": "(stereo not given)", "activity change, negative = cytotoxicity": "-0.765%"}
{"smiles": "O=C(OCCOCCOCCOC(=O)c1ccccc1)c1ccccc1", "activity change, negative = cytotoxicity": "-2.16%"}
{"smiles": "CCCN(C1CCN(C(=O)C2CCNCC2)CC1)[C@@H]1CCc2ccc(OC)cc2C1", "activity change, negative = cytotoxicity": "-10.6%"}
{"smiles": "CC/C=C/CCO", "activity change, negative = cytotoxicity": "0.483%"}
{"smiles": "c1ccc(CN(Cc2ccccc2)Cc2ccccc2)cc1", "activity change, negative = cytotoxicity": "-10.1%"}
{"smiles": "C[C@H]1C[C@H]2[C@@H]3CCC4=CC(=O)C=C[C@]4(C)[C@@]3(F)[C@@H](O)C[C@]2(C)[C@@]1(O)C(=O)COP(=O)(O)O", "activity change, negative = cytotoxicity": "1.02%"}
{"smiles": "CCOC(=O)CC(O)(CC(=O)OCC)C(=O)OCC", "activity change, negative = cytotoxicity": "-0.339%"}
{"smiles": "O=C(Nc1ccccc1)c1cc([N+](=O)[O-])ccc1Cl", "activity change, negative = cytotoxicity": "-5.28%"}
